# Rows were chosen to be rich in hits. Some 1.1% of all compounds tested hit in one or more screens of this group.
# TSG101-PTAP inh: qHTS Assay for Iinhibitors of HIV-1 Budding by Blocking the Interaction of PTAP/TSG101 | 340,000 tested, under 10 active | AID 493005, 2010 | Tumor susceptibility gene 101 protein (Homo sapiens), Q99816 | Potency, µM (top dose mostly 115 µM), without a hit: at the top dose activity change, negative = inhibition, actives largely listed as inhibitors | Fluorescence polarization, FITC-PTAP peptide / Tsg101 binding; active = well fitted inhibition curve with a large enough effect in the main read-out, with a control signal flat, not every such curve was filed as active; inconclusive = small, poorly fitted or top-dose-only effect, or effect the other way, or a change in a side signal; inactive = no such curve, though single readings can be large or run the other way; also: % of control where 0% means no effect
# Target sequence (Q99816 whole entry, looked up): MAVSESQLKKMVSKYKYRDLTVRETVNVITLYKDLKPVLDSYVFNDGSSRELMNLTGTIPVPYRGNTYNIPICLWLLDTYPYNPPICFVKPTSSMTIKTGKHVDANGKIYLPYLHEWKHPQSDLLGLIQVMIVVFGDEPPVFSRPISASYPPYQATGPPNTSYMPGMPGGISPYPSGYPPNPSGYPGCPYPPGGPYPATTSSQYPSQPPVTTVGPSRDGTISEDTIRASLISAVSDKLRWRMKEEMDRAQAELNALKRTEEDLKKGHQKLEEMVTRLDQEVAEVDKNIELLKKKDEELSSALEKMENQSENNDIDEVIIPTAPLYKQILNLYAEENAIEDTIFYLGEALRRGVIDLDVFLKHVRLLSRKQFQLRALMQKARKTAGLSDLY
#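 Fluorescence anisotropy tracks displacement of a FITC-tagged PTAP peptide (50 nM) from the Tsg101 binding domain (10 uM), following a 20 min room-temperature incubation at pH 7.5.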
# Eya2 phos inh: qHTS Assay for Inhibitors of the Phosphatase Activity of Eya2. Protein phosphatase EYA2 (Homo sapiens), O00167. recombinant Eya2, OMFP fluorescence dephosphorylation (OMFP is methylfluorescein phosphate). Potency, µM (highest dose often 76.9 µM), without a hit: at the highest dose activity, negative = inhibition, most hits filed as inhibitors. 330,000 compounds, 0.006% hits. AID 488837, 2010; also: % is scaled to controls: 0 for no effect and ±100 for the full control effect
#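 Eya2 protein (added as 0.2 uM solution) was preincubated with compound for 10 min at ambient temperature in 50 mM HEPES pH 7.5, 50 mM NaCl, 5 uM MgCl2, 0.05% BSA, 1 mM DTT. OMFP (added at 50 uM) then reacted 10 min; fluorescence read at 485/525 nm.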
# 12-LOX inh: Primary qHTS assay for inhibitors of human arachidonate 12S-lipoxygenase (ALOX12): Round 2 | Polyunsaturated fatty acid lipoxygenase ALOX12 (Homo sapiens), P18054 | purified 12hLO, xylenol orange hydroperoxide absorbance | Potency, µM (titrated, usually from 108 µM), for inactives: at the top dose activity change, negative = inhibition, usual class: inhibitors | 580,000 compounds, 1.1% hits | AID 1671190, 2021; also: % is scaled to controls: 0 for no effect and ±100 for the full control effect
#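 Purified human 12hLO at 150 nM in 25 mM Hepes, 0.01% Triton X-100, pH 7.0, preincubated 15 min at room temperature with compound. Reaction started with 40 uM arachidonic acid, 30 min at room temperature. Hydroperoxide measured by Fe-xylenol orange, 573/405 nm absorbance ratio.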
# USP2a inh: qHTS Assay for Inhibitors of Ubiquitin-specific Protease USP2a Using CHOP2 as the Reporter | USP2 core, Ub-CHOP2 coupled fluorogenic reporter, 485/531 | Ubiquitin carboxyl-terminal hydrolase 2 (Homo sapiens), O75604 | AID 463254, 2010 | 330,000 compounds, 0.01% hits | Potency, µM (series often up to 38.3 µM), for inactives: at the top dose activity change, negative = inhibition, most hits filed as inhibitors;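 also: plate controls were DMSO wells for no effect and full inhibition by NEM control for full effect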
#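 Cell-free coupled assay: 10nM USP2 core preincubated 30min RT with compound in Tris-HCl pH 8.0/CaCl2/CHAPS buffer, then 25nM Ub-CHOP2 and 25nM reporter substrate; fluorescence (Ex 485/Em 531) read after 60min RT, normalized to NEM inhibition, concentration-response curves fitted.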
# Numbers without * were called inactive; ? = inconclusive; nt = no result shown; ! = not active in a repeat; [ ] = dose if it differs, or a comment. Unless noted, calls follow the shape of the dose curve; as a rule, active = well fitted curve in the direction sought with a large enough effect; inconclusive = small, poorly fitted or top-dose-only effect, or another doubt; inactive = no such curve, though single readings can be large; an effect the other way counts as inactive or inconclusive. Potency is read from the fitted curve at half-maximal effect.
SMILES,TSG101-PTAP inh,Eya2 phos inh,12-LOX inh,USP2a inh
O=C1N=c2ccc(Br)cc2=C1c1sc(=S)n(NS(=O)(=O)c2ccccc2)c1O,-4%,18%,35µM*,-1%
COc1ccc(CNC[C@H]2Cn3c(-c4ccc(Cl)cc4)cnc3CO2)cc1,nt,nt,45µM*,nt
CC(=O)c1ccc(NC(=O)/C=C/c2ccc(C)o2)cc1,nt,nt,-15%,nt
Cc1ccc(OCC(=O)Nc2ccc(S(=O)(=O)N(C)C3CCN(C)CC3)cc2)c(C)c1,-2%,-17%,35µM*,1%
FC(F)(F)c1ccc(CN2CCNc3cc(Nc4cccnc4)ncc3C2)cc1,nt,nt,-18%[176 µM],nt
CSc1nnc(-c2ccco2)c(-c2ccco2)n1,-5%,3%,22µM*,0%
Cc1ccc(-c2cc(C(=O)Nc3nccs3)c3ccccc3n2)c(C)c1,2%,-4%,-4%,-5%
COc1ccccc1CN1CCN(C(=O)c2ccco2)CC1,0%,2%,?,1%
CC(=O)c1cccc(NC(=O)O[C@@H]2CO[C@H]3[C@@H]2OC[C@@H]3NC(=S)Nc2cccc3ccccc23)c1,nt,nt,6%,nt
N[C@H]1CN(S(=O)(=O)c2ccc(OC(F)F)cc2)C[C@@H]1C1CC1,nt,nt,7%,nt
O=C(CCN1C(=O)/C(=C\C=C\c2ccccc2)SC1=S)Nc1ccc(C(=O)O)cc1,-9%,-14%,32µM*,3%
Nc1nc2c(s1)C(c1ccccc1OCc1ccccc1Cl)CC(=O)N2 (stereo unspecified),nt,nt,0.89µM*,nt
CCNC(=S)Nc1cc(-c2ccc(Cl)cc2)[nH]n1,-4%,3%,5.6µM*,2%
Oc1ccc(C=NNC(=S)Nc2ccc(F)cc2)c(O)c1,-5%,nt,40µM*,nt
c1ccc2c(c1)ncn2Cc1nnc2sc(-c3ccncc3)nn12,-7%,5%,0%,2%
Cc1cccc(OCC2(CNCc3cnn(C)c3)C[C@@H](O)[C@@H](O)C2)n1 (stereo partly specified),nt,nt,28µM*,nt
Cc1ccc(N/N=C/C=C/c2ccccc2[N+](=O)[O-])c(C)c1,nt,nt,16µM*,nt
C/C(=N/NC(=S)NCc1ccccc1)c1ccncc1,nt,nt,-5%,nt
O=[N+]([O-])c1ccc(CN2CCC(Cc3ccccc3)CC2)cc1,0%,-3%,?,-1%
COc1cccc(C2CCCN2Cc2cc(=O)oc3cc(OC)ccc23)c1 (stereo unspecified),nt,nt,45µM*,nt
CN(Cc1ccccc1)C(=O)C[C@@H]1CCNC[C@@H]1Cc1cc(-c2ccccc2)on1,nt,nt,-9%[176 µM],nt
CCn1c(=S)[nH]c2c(c1=O)C(C)(C)Cc1ccccc1-2,-2%,4%,?,3%
CCOc1ccc(C(C)=O)cc1COc1ccccc1C#N,nt,nt,-6%,nt
CCOC(=O)CNCCC(=O)c1ccc(Br)cc1,-1%,4%,28µM*,0%
CCN(c1ccc(NC(=O)COC(=O)c2ccc3ccccc3n2)cc1)C(C)C,-1%,-11%,5µM*,2%
SMILES,TSG101-PTAP inh,Eya2 phos inh,12-LOX inh,USP2a inh
S=c1[nH]nc(-c2cc3ccccc3o2)n1Cc1ccccc1,-2%,6%,45µM*,0%
Cc1cccc(C(=O)NC(=S)NNC(=O)c2ccc(Cl)cc2)c1,-1%,8%,28µM*,2%
Cc1ccc(-c2cc(C(=O)Nc3ccc(C(N)=O)cc3)c3ccccc3n2)o1,nt,nt,7.9µM*,nt
CCC(CC)NC(=O)COC(=O)c1ccc2ccccc2n1,nt,nt,6.3µM*,nt
Cc1ccc2cc(CCl)c(Cl)nc2c1C,nt,nt,4.5µM*,nt
Cc1cnc(C2CCC2)n1CC1CCN(C(=O)C2(c3ccccc3)CC2)CC1,nt,nt,68%,nt
CCOc1ccccc1NC(=O)N1CCC(Oc2ccccc2-c2nc(C)no2)C1 (stereo unspecified),nt,nt,11%,nt
CCC(=O)c1c(N)cc(C)oc1=O,nt,nt,-2%,nt
CC/C(=N\NC(=S)Nc1ccc(OC)cc1)c1ccc(OC(F)F)cc1,-1%,6%,35µM*,1%
O=c1cc(-c2ccccc2)oc2c1ccc1ccccc12,nt,nt,0%,nt
CN(CC(=O)Nc1cccc(F)c1)C(=O)c1cc(-c2ccco2)nc2ccccc12,-4%,-10%,40µM*,-3%
Cc1ccc(C)c(NC(=S)N2CCN(c3cccc(C(F)(F)F)c3)CC2)c1,-4%,0%,-4%,1%
CCOC(=O)c1c(/N=C/c2cc([N+](=O)[O-])ccc2O)sc(C)c1C,-3%,1%,35µM*,-2%
Cc1cccc(N/N=C/c2ccc(C)s2)c1,-3%,3%,-24%,1%
COc1ccc(-c2cc(CNc3nc(NC(C)C)nc4cc(-c5ccccc5)sc34)on2)cc1,nt,nt,45µM*,nt
COc1ccc(C(=S)N2CCOCC2)cc1OC(=O)c1ccc([N+](=O)[O-])cc1,-4%,-11%,25µM*,-3%
COc1ccc(Cn2c(-c3ccc(OC)cc3)n[nH]c2=S)cc1,3%,0%,16µM*,1%
COc1cccc(C(=O)N2CCC3(CC2)NC(=O)N(c2cccc(F)c2)N3)c1,nt,nt,2µM*,nt
CCN1c2cc(C(=O)N3CCN(c4ccccc4)CC3)ccc2C(=O)N2CCCCCC21 (stereo unspecified),nt,nt,-1%,nt
O=Cc1cc2ccccc2o1,nt,nt,0%[176 µM],nt
CCNc1c(NC(=O)Nc2ccc(CC)cc2)c(=O)oc2ccccc12,nt,nt,45µM*,nt
CN(c1ccc(-c2csc(NC(C)(C)C)n2)cc1)S(C)(=O)=O,nt,nt,-76%,nt
O=C(CC1=CCCCC1)N1CCC(C2CCNC2)CC1 (stereo unspecified),nt,nt,40µM*,nt
CC(=O)N1Cc2ccccc2CC2(CCCCN2CC2CCCC2)C1 (stereo unspecified),nt,nt,67%,nt
CC(C)Oc1cccc2c1c(NC(=O)c1cccnn1)nn2Cc1ccccc1,nt,nt,2%,nt
CC1CCN(CCOCCOc2ccc(Br)cc2Cl)CC1,0%,3%,?,-1%
O=C1CC(c2ccc(O)c(O)c2)Oc2c1ccc(O)c2O (stereo unspecified),-1%,16%,35µM*,-8%
COc1ccc(CN2CCCC3(Cc4ccccc4CNC3=O)C2)cc1 (stereo unspecified),nt,nt,8%[6.33 µM],nt
CC[N+]1(CC)CC2CCC(C)(C1)C2(C)C (stereo unspecified),-8%,11%,45µM*,1%

# Compound activity (PubChem)
